Assay outcomes: PubChem, National Center for Advancing Translational Sciences (NCATS)
In the library only some 8% were active in any assay of this set; here they are far more common.
HT1080-NT tox: kills 2HG-producing HT-1080-NT fibrosarcoma cells | Potency, µM (doses to about 46.1 µM), without a hit: at the highest dose activity, negative = less viability, hits mostly cytotoxic | 360,000 tested, 1.6% active | HT-1080-NT fibrosarcoma viability, CellTiter-Glo ATP luminescence, 48 h;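 also: NT is the 2HG producing partner of a matched IDH1 knockdown line; 0% = DMSO-treated cells and -100% = media-only wells without cells; nearly all actives have a fitted effect of over 55% in size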
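Compounds were tested in concentration-response format on HT-1080-NT cells for 48 hours at 37 degrees C. Cell viability came from CellTiter-Glo luminescence; curves were classified by r2, response magnitude and activity.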
KB-V1 MDR tox: kills drug-selected multidrug resistant KB-V1 cells | KB-V1 MDR cells viability, CellTiter-Glo, 72 h | Potency, µM (highest dose often 46.1 µM), most hits filed as cytotoxic | 400,000 tested, 3.4% active | AID 1347076; also: % is scaled to controls: 0 for no effect and ±100 for the full control effect; nearly all actives have a fitted effect of over 60% in size
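Compound-treated KB-V1 multidrug-resistant cells, 72 h, 37 degrees C; viability by CellTiter-Glo. Fitted qHTS curves give the values.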
MCF10A rereplic: inducers of DNA re-replication in MCF 10A breast cells. MCF 10A DNA re-replication, Hoechst nuclear intensity, 48 h. Potency, µM (titrated, usually from 46.1 µM), for the others: at the highest dose activity, positive = re-replication, hits mostly activators. 350,000 tested, 2.9% active. AID 624296; also: % of control where 0% means no effect; nearly all actives have a fitted effect of over 50% in size
KB-3-1 tox: KB-3-1 parental cell cytotoxicity; KB-3-1 viability, CellTiter-Glo ATP luminescence, 72 h; Potency, µM (highest dose often 46.1 µM), most hits filed as cytotoxic; 400,000 tested, 1.4% active; AID 1347075; also: % is scaled to controls: 0 for no effect and ±100 for the full control effect; nearly all actives have a fitted effect of over 60% in size
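72 h, 37 °C compound treatment of KB-3-1 parental cells; CellTiter-Glo added, 10 min, luminescence read. Data corrected against DMSO-only plates and normalized before curve fitting.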
HT1080 IDH1KD tx: HT-1080 IDH1 knockdown cell toxicity (counter line); HT-1080 IDH1 knockdown viability, ATP luminescence, 48 h; AID 686971; Potency, µM (highest dose often 46.1 µM), inactives show top-dose activity, negative = toxicity, usual class: cytotoxic; 360,000 tested, 2% active;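 also: 0% = DMSO wells and -100% = cell-free medium wells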
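HT-1080-IDH1KD cells (IDH1 knocked down), 750/well in RPMI with 5% FBS, treated with compound 48 h at 37 degrees C. Viability by CellTiter-Glo luminescence, normalised to DMSO and no-cell wells; concentration-response curves classed.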
SW480 rerep: DNA re-replication induction in SW480 cells | SW480 DNA re-replication, Hoechst DNA content imaging, 48 h | Potency, µM (highest dose often 46.1 µM), for the others: at the top dose re-replication activation, hits mostly activators | 340,000 tested, 1.8% active; also: % of control where 0% means no effect; nearly all actives have a fitted effect of over 55% in size
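Image-based DNA-content assay: after two days of treatment, nuclei were labelled with the DNA dye Hoechst and imaged, and hits were compounds raising the count of nuclei showing high fluorescence intensity.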
Starred values were filed as active, the others as inactive; i = inactive; ? = inconclusive; . = no result shown; ! = not active in a repeat; [ ] = dose if it differs, or a comment. Calls follow the shape of the dose curve; as a rule, active = well fitted curve in the direction sought with a large enough effect; inconclusive = small, poorly fitted or top-dose-only effect, or another doubt; inactive = no such curve, though single readings can be large; an effect the other way counts as inactive or inconclusive. Potency is read from the fitted curve at half-maximal effect.

SMILES	HT1080-NT tox	KB-V1 MDR tox	MCF10A rereplic	KB-3-1 tox	HT1080 IDH1KD tx	SW480 rerep
CC(C)[C@H](NC(=O)c1ccccc1)C(=O)NC1CCCCCCC1	-7%	?	-6%	i	1%	-13%
COCC(C)NC(=O)C(C)Oc1ccccc1 (configuration not stated)	6%	i	-4%	i	13%	-2%
Cc1cccc(NC(=O)N2CCC(n3c(C)nc4cccnc43)CC2)c1	.	i	.	i	.	.
COc1ccc(CC(=O)Nc2ccc3c(c2)C(=O)N(CCC(=O)O)C3=O)cc1	-1%	i	11%	i	-1%	0%
CCOC(=O)c1c(NC(=O)CC2SC(=NC)N(C)C2=O)sc(C)c1C (configuration not stated)	-3%	10µM*	?	i	2%	-9%
COc1ccc(-c2nc3c(c(=O)[nH]c(=O)n3Cc3ccccc3)n2C)cc1	-6%	i	-1%	i	-3%	-7%
CCN(CC)c1nc(Nc2ccccc2)nc(Oc2ccc(C(=O)OC)cc2)n1	7%	?	?	?	6%	21µM*
COCCCN(C(=O)c1ccco1)c1nc(-c2cc(OC)ccc2OC)cs1	?	1.8µM*	24%	i	4%	-2%
COc1ccc(-c2csc(N(CCCN(C)C)C(=O)c3ccc(F)cc3)n2)cc1	-21%	?	0%	i	?	1%
COc1ccc(N(CC(=O)Nc2cc(Cl)ccc2C)S(=O)(=O)c2c(C)n[nH]c2C)cc1	?	i	-4%	9.2µM*	?	-1%
CCCC(C(=O)NC1CCCC1)N(C(=O)Cn1nnc(-c2ccc(C)o2)n1)c1ccccc1OC (configuration not stated)	4%	i	22%	i	-15%	?
CC1(C)CC[C@]2(CO)CC[C@]3(C)C(=CCC4[C@@]5(C)CC[C@H](O)[C@@](C)(CO)C5CC[C@]43C)[C@@H]2C1 (some centres not stated)	5%	i	10µM*	i	10%	7%
COc1ccc(NC(=O)CCN2CCN(S(=O)(=O)c3ccc(F)cc3)CC2)cc1	1%	i	2%	i	14%	-10%
CN(CCc1ccccn1)Cc1ccc(Cl)c(Cl)c1	7%	i	-16%	i	2%	-3%
O=C(O)c1ccc2oc(=O)c(S(=O)(=O)c3ccccc3)cc2c1	-1%	?	-10%	i	10%	-8%
CC(=O)Nc1ccc(S(=O)(=O)N(C)CC(=O)OCC(=O)N2CCN(C(=O)c3ccco3)CC2)cc1	4%	i	-22%	i	-3%	1%
CC(=O)c1c(C)[nH]c(C(=O)OCC(=O)Nc2cc(C)on2)c1C	-30%	i	11%	i	?	-4%
CC(C)(C)OC(=O)N[C@@H](Cc1c[nH]c2ccccc12)c1nnc(SCC(N)=O)o1	10%	i	2%	i	3%	-14%
CCOc1ccc2ccccc2c1/C=N\NC(=O)OC	15%	i	13%	i	6%	-9%
O=C(c1[nH]nc2c1CCc1ccccc1-2)N1CCN(Cc2ccc3c(c2)OCO3)CC1	?	?	10%	12µM*	?	19%
Cc1onc(-c2c(Cl)cccc2Cl)c1C(=O)N1CCCc2ccccc21	-26%	i	-4%	i	-23%	3%
CN(C(=O)CSC1=NCCS1)c1ccccc1	17%	i	8%	i	14%	1%
Nc1nnc(SCC(=O)Nc2cccc(Cl)c2)s1	6%	i	0%	i	8%	-3%
O=[N+]([O-])c1cc(F)c2cccnc2c1O	-26%	i	?	?	?	?
Cc1ccc(S(=O)(=O)c2c(N)n(Cc3ccco3)c3nc4ccccc4nc23)cc1C	?	23µM*	15µM*	?	?	?
SMILES	HT1080-NT tox	KB-V1 MDR tox	MCF10A rereplic	KB-3-1 tox	HT1080 IDH1KD tx	SW480 rerep
Cc1noc(C)c1C(=O)Nc1sc2c(c1C(N)=O)CCCCC2	-19%	21µM*	-7%	i	-4%	-15%
CCS(=O)(=O)NCCc1cc2ccc(C)cc2[nH]c1=O	-10%	21µM*	-3%	i	2%	9%
CCCCNC(=O)C[C@@H]1C[C@@]2(C(=O)OCC)CCCC=C2N(Cc2ccc(Cl)cc2Cl)C1=O	?	9.2µM*	.	?	-29%	.
CC(=O)N1CCN(c2cc(N3CCc4ccccc4C3)c(F)cc2[N+](=O)[O-])CC1	?	18µM*	?	i	?	-4%
CCC(C(=O)Nc1cc(Cl)c(OC)cc1OC)c1ccccc1 (configuration not stated)	0%	i	8%	i	-8%	2%
COc1cc(CNCCO)cc(Br)c1OCc1ccccc1Cl	-2%	?	?	?	-29%	?
CC(C)=CCSc1nnc(CCNC(=O)OC(C)(C)C)o1	-4%	21µM*	2%	i	0%	-4%
CCCCCC(=O)N(CN1C(=O)CCC1=O)c1ccccc1	-12%	i	-1%	i	8%	-6%
O=C(Nc1ccc(Cl)c(C(F)(F)F)c1)c1ccncc1	-9%	?	0%	i	-16%	-1%
C=CCn1c(O)c(N=NC(=O)CNC(=O)c2ccco2)c2ccccc21	?	?	18µM*	?	21µM*	16µM*
COc1cc(C2CC(=O)Oc3c2c(=O)n(C)c2ccccc32)cc(OC)c1OC (configuration not stated)	3%	i	6%	i	8%	-32%
CCOc1ccc(Nc2nc(N)c([N+](=O)[O-])c(N3CCN(C)CC3)n2)cc1	-4%	i	-1%	i	-11%	?
COc1ccc(/C=N/NC(=O)c2ccc(Br)cc2)c(OC)c1	2%	i	1%	i	4%	7%
COc1cc(C=C(C(C)=O)C(C)=O)ccc1O	0%	i	?	i	-2%	0%
COc1ccc(CNC(=O)C2CCCN(S(=O)(=O)c3ccc4c(c3)CCCN4C(C)=O)C2)cc1 (configuration not stated)	-8%	i	1%	21µM*!	-2%	0%
